Screening results: PubChem, National Center for Advancing Translational Sciences (NCATS)
DT40 TDP1 no CPT – qHTS for Inhibitors of human tyrosyl-DNA phosphodiesterase 1 (TDP1): qHTS in cells in absence of CPT; DT40 Tdp1-/- hTDP1 cells, no CPT, ATP luminescence, 48 h; Potency, µM (highest dose often 46.2 µM), without a hit: at the highest dose activity change, negative = growth inhibition, actives largely listed as inhibitors; 420,000 compounds, 15% hits; also: potency is read from the fitted curve at half-maximal effect; nearly all actives have a fitted effect of over 55% in size
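Growth kinetics read by CellTiter-Glo luminescence after ≥48 hr at 37 °C. Cells: DT40 Tdp1-/- stably carrying human TDP1, 400 per well, compound exposure in the absence of CPT (DMSO vehicle).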
HT1080NT lethal – kills 2HG-producing HT-1080-NT fibrosarcoma cells; 360,000 compounds, 1.6% hits; Potency, µM (doses to about 46.1 µM), for the others: at the top dose activity, negative = less viability, hits mostly cytotoxic; AID 686970; HT-1080-NT fibrosarcoma viability, CellTiter-Glo ATP luminescence, 48 h;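 also: NT is the 2HG producing partner of a matched IDH1 knockdown line; potency is read from the fitted curve at half-maximal effect; 0% = DMSO-treated cells and -100% = media-only wells without cells; nearly all actives have a fitted effect of over 55% in size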
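Luminescent CellTiter-Glo readout after 48 hours of compound exposure at 37 degrees C defined viability of HT-1080-NT cells. Activity was normalized to DMSO wells and cell-free media wells; concentration-response curves were fitted and assigned curve classes.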
DT40 TDP1 CPT – growth inhibition of DT40 Tdp1-/-;hTDP1 cells with camptothecin (screen for TDP1 inhibitors) | chicken DT40 Tdp1-/-;hTDP1 cells + 20 nM CPT, ATP luminescence, 48 h | Potency, µM (top dose mostly 46.2 µM), without a hit: at the highest dose activity change, negative = growth inhibition, actives largely listed as inhibitors | 420,000 compounds, 12% hits; also: potency is read from the fitted curve at half-maximal effect; nearly all actives have a fitted effect of over 55% in size
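Cell growth measured by CellTiter-Glo luminescence after a minimum 48 h, 37 C compound exposure with 20 nM CPT in Tdp1-knockout DT40 cells stably expressing hTDP1, seeded 400/well; qHTS titration format.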
HT1080 IDH1KD tx – HT-1080 IDH1 knockdown cell toxicity (counter line) | HT-1080 IDH1 knockdown viability, ATP luminescence, 48 h | Potency, µM (titrated, usually from 46.1 µM), for the others: at the top dose activity, negative = toxicity, most hits filed as cytotoxic | 360,000 compounds, 2% hits;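 also: potency is read from the fitted curve at half-maximal effect; 0% = DMSO wells and -100% = cell-free medium wells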
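Viability of IDH1-knockdown HT-1080 fibrosarcoma cells was assessed by CellTiter-Glo after 48 h at 37 °C with titrated compound; concentration-effect curves were classified by fit quality and response size.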
IL-1B inflam inh – inflammasome signaling inhibition, IL-1 beta readout; activity change, % at 57.5 µM; THP-1 LPS/ATP IL-1B secretion, AlphaLISA, 16 h; active compounds read low; 360,000 compounds, 4.7% hits; in the data active = activity change below about -50%; inconclusive = mostly about -30% to -49%
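Secreted IL-1B measured by AlphaLISA bead assay after 16 h compound exposure of THP-1 cells; compounds (final up to 57.5 uM) added 1 h before LPS (250 ng/mL) and ATP (1.25 mM) stimulation; lower signal means less secretion.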
* = called active by the depositor; ! = not confirmed by another sample; [ ] = dose if it differs, or a comment. This is a sample that favours compounds with a hit; in the whole collection about 19% have one here. Unless noted, calls follow the shape of the dose curve; as a rule, active = well fitted curve in the direction sought with a large enough effect; inconclusive = small, poorly fitted or top-dose-only effect, or another doubt; inactive = no such curve, though single readings can be large; an effect the other way counts as inactive or inconclusive. Unless noted, % is scaled to controls: 0 for no effect and ±100 for the full control effect.

COCCN(Cc1cc2cc(C)ccc2nc1Cl)C(=O)Nc1ccccc1C was read as DT40 TDP1 no CPT 15.8µM*, HT1080NT lethal -1.1%, DT40 TDP1 CPT 16.4µM*, HT1080 IDH1KD tx 7.1% and IL-1B inflam inh -69.6*.
COC(C[C@@H]1O[C@@H]1C(=O)COCc1ccccc1)OC was read as DT40 TDP1 no CPT inconclusive, HT1080NT lethal 2.5%, DT40 TDP1 CPT 18.4µM*, HT1080 IDH1KD tx -2.5% and IL-1B inflam inh 51.3.
CCCCc1nn2c(=O)cc(COC(=O)CNC(=O)COc3ccc(C)cc3)nc2s1 was read as DT40 TDP1 no CPT 7.4% and DT40 TDP1 CPT 3.3%.
Screening CCCCCCCC/C=C\CCCCCCCC(=O)OCC(CO)OC(=O)CCCCCCC/C=C\CCCCCCCC (centres undefined) returned DT40 TDP1 no CPT -6.9%[4.12 µM] and DT40 TDP1 CPT -28.6%[4.12 µM].
Screening COc1nc(NCCO)nc(Nc2cc(Cl)ccc2OC)n1 returned DT40 TDP1 no CPT -22.3%, HT1080NT lethal -4.7%, DT40 TDP1 CPT -15.8%, HT1080 IDH1KD tx 0.4% and IL-1B inflam inh -10.4.
For COc1ccc(C(=O)Nc2ccccc2C(=O)Nc2ccncc2)cc1 the results were DT40 TDP1 no CPT 16.4µM*, HT1080NT lethal -14.0%, DT40 TDP1 CPT inconclusive, HT1080 IDH1KD tx -1.5% and IL-1B inflam inh -17.7.
Screening C=CCn1c(SCC(=O)c2ccc(O)c(O)c2)nnc1-c1cccc(C)c1 returned DT40 TDP1 no CPT 18.4µM*, HT1080NT lethal 0.8%, DT40 TDP1 CPT 16.4µM*, HT1080 IDH1KD tx -10.1% and IL-1B inflam inh -17.1.
Screening O=C(Oc1ccccc1)c1ccccc1C(=O)Oc1ccccc1 returned DT40 TDP1 no CPT -21.1%, HT1080NT lethal 1.4%, DT40 TDP1 CPT -9.8%, HT1080 IDH1KD tx -2.8% and IL-1B inflam inh 54.4.
Cc1ccc(S(=O)(=O)N(C)/N=C/C=C/c2ccccc2)cc1 was read as DT40 TDP1 no CPT 6.9%, HT1080NT lethal -5.6%, DT40 TDP1 CPT 6.6%, HT1080 IDH1KD tx -0.9% and IL-1B inflam inh 27.3.
`Cc1nn2c(C)c(C(=O)NC(C)c3ccccc3)cnc2c1-c1ccc(F)cc1` (centres undefined) gave DT40 TDP1 no CPT inconclusive and DT40 TDP1 CPT -6.4%.
Screening CC(=O)c1cccc(-c2ccc3c(c2)C(C)(Cc2ccccc2F)C(=O)N3)c1 (centres undefined) returned DT40 TDP1 no CPT 18.4µM*, HT1080NT lethal -7.0%, DT40 TDP1 CPT 25.9µM*, HT1080 IDH1KD tx inconclusive and IL-1B inflam inh 82.2.
Screening COc1cc(/C=N/NC(=O)C(=O)/C=C2\NC3(CCCC3)Cc3ccccc32)ccc1O returned DT40 TDP1 no CPT inconclusive, HT1080NT lethal -18.3%, DT40 TDP1 CPT inconclusive, HT1080 IDH1KD tx -25.3% and IL-1B inflam inh -11.9.
Screening CCc1ccc(-n2nc3cc(C)c(NC(=O)c4cc(OC)cc(OC)c4)cc3n2)cc1 returned DT40 TDP1 no CPT -15.7% and DT40 TDP1 CPT -5.5%.
`COc1ccc2c(-c3ccccc3)cc(SCC(N)=O)nc2c1` gave DT40 TDP1 no CPT 20.6µM*, HT1080NT lethal inconclusive, DT40 TDP1 CPT -26.9%, HT1080 IDH1KD tx inconclusive and IL-1B inflam inh -10.5.
For COc1ccccc1NC(=O)Nc1nn(C)c2cccc(OC)c12 the results were DT40 TDP1 no CPT -0.2%, HT1080NT lethal 22.6%, DT40 TDP1 CPT 14.6%, HT1080 IDH1KD tx 24.8% and IL-1B inflam inh -2.5.
`O=C(NCc1ccc(F)cc1)C1CCN(C(=O)c2ccc(-n3ccc4ccccc43)s2)CC1` gave DT40 TDP1 no CPT 14.6µM* and DT40 TDP1 CPT 16.4µM*.
For CCOC(=O)C1(Cc2cccc(OC)c2)CCCN(S(=O)(=O)N(C)C)C1 (centres undefined) the results were DT40 TDP1 no CPT -12.3%, HT1080NT lethal -0.4%, DT40 TDP1 CPT 11.5%, HT1080 IDH1KD tx 2.4% and IL-1B inflam inh 32.6.
Screening CC(C)c1cc(-c2nc(-c3ccc(Cl)cc3)no2)n[nH]1 returned DT40 TDP1 no CPT 20.6µM* and DT40 TDP1 CPT 20.6µM*.
For COc1ccccc1N1CCN(C2CCCN(C(=O)c3cc(C(C)C)on3)C2)CC1 (centres undefined) the results were DT40 TDP1 no CPT inconclusive, HT1080NT lethal -0.3%, DT40 TDP1 CPT inconclusive, HT1080 IDH1KD tx -8.0% and IL-1B inflam inh 5.5.
`C=CCNc1nc(NCC)nc(N2CCOCC2)n1` gave DT40 TDP1 no CPT -24.6%, HT1080NT lethal 5.6%, DT40 TDP1 CPT -26.4%, HT1080 IDH1KD tx 1.7% and IL-1B inflam inh 5.1.
`COc1ccc(-c2ccc(N3C(c4ccsc4)=Cc4ccc(F)cc4C3c3c[nH]c4ccccc34)cc2)cc1` (centres undefined) gave DT40 TDP1 no CPT 18.4µM*, HT1080NT lethal inconclusive, DT40 TDP1 CPT inconclusive, HT1080 IDH1KD tx inconclusive and IL-1B inflam inh 31.8.
Screening CC(=O)Nc1ccc(NC(=O)c2nc(SCc3ccccc3C)ncc2Cl)cc1 returned DT40 TDP1 no CPT -9.3% and DT40 TDP1 CPT -29.1%.
Screening CCCc1nc2ccc(C)cn2c1Cc1ccccc1C(F)(F)F returned DT40 TDP1 no CPT inconclusive, HT1080NT lethal 25.9µM*, DT40 TDP1 CPT inconclusive, HT1080 IDH1KD tx 32.6µM* and IL-1B inflam inh -14.2.
Screening COc1ccccc1N1CCN(C(CNC(=O)C(=O)NCCc2ccccc2)c2cccnc2)CC1 (centres undefined) returned DT40 TDP1 no CPT 8.2µM* and DT40 TDP1 CPT 10.3µM*.
For CCc1ccc(CNC(=O)COc2cc(=O)n(CC)c3ccccc23)cc1 the results were DT40 TDP1 no CPT 25.9µM* and DT40 TDP1 CPT inconclusive.
For Cc1occc1-c1nnc(SCC(=O)Nc2ccccc2N2CCCCC2)n1C the results were DT40 TDP1 no CPT 18.4µM*, HT1080NT lethal -5.2%, DT40 TDP1 CPT 18.4µM*, HT1080 IDH1KD tx -0.1% and IL-1B inflam inh -52.8*.
CS(=O)(=O)c1ccc(Cl)c(NC(=O)CCc2ccccc2)c1 was read as DT40 TDP1 no CPT -8.8%, HT1080NT lethal 8.5%, DT40 TDP1 CPT 9.0%, HT1080 IDH1KD tx 24.5% and IL-1B inflam inh 13.8.
O=C(N/N=C/c1ccc([N+](=O)[O-])o1)c1cc2c(ccc3ccccc32)o1 was read as DT40 TDP1 no CPT inconclusive, HT1080NT lethal -0.3%, DT40 TDP1 CPT 10.3µM*, HT1080 IDH1KD tx 7.9% and IL-1B inflam inh -13.1.
